High-throughput results (PubChem)
An excerpt weighted towards active compounds, which were near 5.7% of everything screened.
D3 antag: qHTS of D3 Dopamine Receptor Antagonist: qHTS; D(3) dopamine receptor (Homo sapiens), P35462; D3R cells, DiscoveRx beta-arrestin luminescence, antagonist mode; active compounds read low; max response, negative = inhibition, %; 360,000 compounds, 2.5% hits; AID 652054, 2013; in the data active = max response below about -50%; inconclusive = no clear call, values can overlap the other calls; also: % is scaled to controls: 0 for no effect and ±100 for the full control effect
Target sequence (P35462 whole entry, looked up): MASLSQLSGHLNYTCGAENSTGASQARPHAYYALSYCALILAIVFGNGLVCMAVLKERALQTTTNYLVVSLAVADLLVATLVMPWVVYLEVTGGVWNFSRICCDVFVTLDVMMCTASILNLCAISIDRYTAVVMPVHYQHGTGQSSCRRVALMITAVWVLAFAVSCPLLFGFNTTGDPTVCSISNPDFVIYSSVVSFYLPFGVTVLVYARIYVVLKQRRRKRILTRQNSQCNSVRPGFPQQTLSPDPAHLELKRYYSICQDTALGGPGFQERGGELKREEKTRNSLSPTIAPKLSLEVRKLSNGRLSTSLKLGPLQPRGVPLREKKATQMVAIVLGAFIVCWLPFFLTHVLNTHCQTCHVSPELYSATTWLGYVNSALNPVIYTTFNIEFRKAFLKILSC
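Cells expressing the human receptor were seeded at 1500 cells/well, incubated overnight at 37 degrees C in 5% CO2, then exposed to library compounds with dopamine controls for 90 minutes at 37 degrees C before luminescent detection.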
GLP1R ag: qHTS of GLP-1 Receptor Agonists; HEK293 GLP-1R CRE-luciferase, luminescence, 4-6 h; cells express a hypersensitive GLP-1R form; Potency, µM (top dose mostly 45.6 µM), without a hit: top-dose activation, most hits filed as activators; 380,000 compounds, 0.007% hits; AID 624172, 2012; also: potency is read from the fitted curve at half-maximal effect; % of control where 0% means no effect
GLP1R inv ag: qHTS of GLP-1 Receptor Inverse Agonists (Inhibition Mode); Potency, µM (highest dose often 38.3 µM), for the others: at the top dose activity change, negative = inhibition, usual class: inhibitors; Glucagon-like peptide 1 receptor (Homo sapiens), P43220; HEK293 GLP-1R CRE-luciferase, luminescence, 24 h; GLP-1R form is constitutively active; 410,000 compounds, 1.6% hits; also: potency is read from the fitted curve at half-maximal effect; % is scaled to controls: 0 for no effect and ±100 for the full control effect; nearly all actives have a fitted effect of over 55% in size
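Seeding at 200 cells/uL, 12 h culture, 24 hr compound treatment, then luciferase reagent and a luminescence read; cells are HEK293 stably expressing a constitutively active GLP-1R plus cAMP-responsive luciferase.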
HEK293 tox: qHTS of GLP-1 Receptor Inverse Agonists: Cytotox Screen | Potency, µM (highest dose often 38.3 µM), inactives show at the top dose activity change, negative = inhibition, most hits filed as inhibitors | AID 624418, 2012 | HEK293 cAMP-luciferase reporter cells, luminescence, 24 h | 410,000 compounds, 0.13% hits;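 also: loss of luciferase light is scored as toxicity; potency is read from the fitted curve at half-maximal effect; % is scaled to controls: 0 for no effect and ±100 for the full control effect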
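Quantitative HTS format, 1536 wells, 200 cells/uL seeded. Compounds: 23 nL, 24 h, 37 °C. Detection: luciferase reagent, luminescence at 12 min RT; decreased signal taken as cytotoxic.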
DRD3 agonist: qHTS of D3 Dopamine Receptor Agonist: qHTS; max activation, %; D3R DiscoveRx beta-arrestin cells, luminescence, 90 min; 410,000 compounds, 0.58% hits; D(3) dopamine receptor (Homo sapiens), P35462; in the data active = max activation above about 30%; also: 0% is about no effect
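Agonist-mode cell screen: cells plated at 1500/well and incubated overnight at 37 °C, then exposed to library compounds for 90 min at 37 °C. Detection reagent was added for 30–60 min at room temperature, and luminescence was read.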
ClpP mod: qHTS Assay for Activators of ClpP; purified B. subtilis ClpP, FRET peptide cleavage, 20 min; 340,000 compounds, 1.9% hits; AID 651965, 2013; ATP-dependent Clp protease proteolytic subunit (Bacillus subtilis (strain 168)), P80244; Potency, µM (top dose mostly 57.5 µM), inactives show at the top dose activity change, negative = active; active = well fitted falling curve with a large enough effect; inconclusive = small, poorly fitted or top-dose-only effect; inactive = no such curve, though single readings can be large or run the other way; also: potency is read from the fitted curve at half-maximal effect; the source files actives as falling curves though it sought activators and does not explain the sign; nearly all actives have a fitted effect of over 65% in size
Target sequence (P80244 whole entry, looked up): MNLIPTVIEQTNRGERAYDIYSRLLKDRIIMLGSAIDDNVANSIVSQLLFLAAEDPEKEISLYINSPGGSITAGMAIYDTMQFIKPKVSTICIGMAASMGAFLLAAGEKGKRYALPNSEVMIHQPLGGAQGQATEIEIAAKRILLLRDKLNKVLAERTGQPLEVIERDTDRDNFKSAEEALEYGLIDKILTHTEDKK
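ClpP 10 microg/mL final, pH 8 Tris/KCl buffer with BSA, glycerol, Tween-20; compound pinned in; FRET-FV substrate; RT 20 min; Ex320/Em430; ΔFRET vs ADEP 5.8 microM, DMSO, no enzyme.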
* marks the source's active call; other numbers are inactive results; i = inactive; ? = inconclusive; nt = not tested or not shown; ! = not active in a repeat; [ ] = dose if it differs, or a comment. Unless noted, calls follow the shape of the dose curve; as a rule, active = well fitted curve in the direction sought with a large enough effect; inconclusive = small, poorly fitted or top-dose-only effect, or another doubt; inactive = no such curve, though single readings can be large; an effect the other way counts as inactive or inconclusive.

SMILES	D3 antag	GLP1R ag	GLP1R inv ag	HEK293 tox	DRD3 agonist	ClpP mod
c1ccc2nc(N3CCCC3)c(N3CCCC3)nc2c1	15	6%	1.8µM*	-2%	1	-23%
CCOC(=O)c1ccc(NC(=O)c2ccc3c(c2)c(C)c(C)n3Cc2ccc(F)cc2)cc1	nt	nt	1%	-14%	0	18µM*
COc1ccc(-c2nc(N3CCCCCC3)sc2C(=O)c2ccccc2)cc1	?	5%	2µM*	29%	-14	-1%
CCOC(=O)c1c(-c2ccccc2)nc2c(C)cccn12	2	20%	13%	6%	-2	-6%
COc1ccc(-c2cc3ccccc3n2CC(O)CN2CCN(CCO)CC2)cc1 (stereo not drawn)	20	-1%	10µM*	1%	-5	4%
Cc1cccc(C(O)(C(=O)NNc2ccc3ccccc3n2)c2cccc(C)c2)c1	-11	-4%	4.5µM*	-3%	2	-10%
COc1cccc(CNc2nc3ccccc3n2C)c1O	-57*	4%	-29%	7%	-16	nt
CC1=C[C@H](O)CC(C)(C)[C@H]1/C=C/C(C)=C/C=C/C(C)=C/C=C/C=C(C)/C=C/C=C(C)/C=C/C1=C(C)C[C@@H](O)CC1(C)C	nt	nt	nt	nt	-1	nt
Cc1ccc(S(=O)(=O)N(CC(=O)NC2CC2)c2ccc(C)c(Cl)c2)cc1	15	-3%	?	0%	1	16µM*
CC(=O)c1c(C)oc2c1C(=O)c1ccccc1C2=O	-17	4%	4%	9%	-17	-2%
COc1cc2cc(C(c3nnnn3C(C)(C)C)N3CCC(C)CC3)c(=O)[nH]c2cc1OC (stereo not drawn)	7	2%	111%	-9%	0	13µM*
CCOC(=O)C1=C(COC(=O)CCOc2ccc(OCC)cc2)NC(=O)NC1C (stereo not drawn)	28	-1%	32%	2%	6	2%
CCn1c(=O)cc(SCC(=O)NCCCN2CCC(C)CC2)c2ccccc21	19	10%	13%	3%	-15	nt
O=C(OCCn1c(=S)sc2ccccc21)c1ccccc1	-9	22%	-1%	-10%	3	-7%
O=C(NCc1ccco1)c1cc2ccc(O)cc2oc1=O	83	-6%	358%	i	3	-1%
CC(C)c1ccc(S(=O)(=O)/N=C2/C=C(Sc3ncn[nH]3)C(=O)c3ccccc32)cc1	-75*	-10%	?	-11%	-6	-6%
COC(=O)c1ccc(NC(=O)c2nn(C)c3c2COc2ccccc2-3)cc1	nt	nt	?	-25%	3	-3%
COc1ccc(C(=O)CSc2n[nH]c(-c3ccco3)n2)cc1	-59*	11%	0%	0%	4	-4%
CC(Oc1ccc(F)cc1)c1ccnc2nc(/N=C/N(C)C)nn12 (stereo not drawn)	12	16%	12%	7%	7	nt
CC1CCN(C(=O)c2[nH]cnc2C(=O)NCc2ccccc2)CC1	4	-5%	9%	11%	-9	-1%
CCOc1ccc(CNC(=O)CS(=O)(=O)c2cccc3nsnc23)cc1	nt	3%	-1%	13%	0	-4%
c1ccc(-n2ncc3c(NC4CCCCCC4)ncnc32)cc1	-7	11%	5.6µM*	-19%	0	-12%
O=C(NNc1ccccc1Br)C(O)(c1cccc(C(F)(F)F)c1)c1cccc(C(F)(F)F)c1	-29	-32%	3.2µM*	?	-2	1%
O=C(NC(NC(=S)Nc1c(Cl)cccc1Cl)C(Cl)(Cl)Cl)c1cccc([N+](=O)[O-])c1 (stereo not drawn)	-16	-25%	5µM*	13µM*	-23	0%
Cc1ccnc2c1ccc1c(C)ccnc12	-100*	14%	?	?	-18	-2%
SMILES	D3 antag	GLP1R ag	GLP1R inv ag	HEK293 tox	DRD3 agonist	ClpP mod
COc1ccc2c(CNC3CCCCCC3)c(C(=O)O)n(Cc3ccccc3F)c2c1	nt	nt	-19%	-14%	-12	?
CCCCCNCC(=O)Nc1cccc(C(=O)Nc2cccc(C(F)(F)F)c2)c1	-23	12%	6.3µM*	?	-17	28µM*
CCOc1cc(S(=O)(=O)NCCc2ccc(OC)c(OC)c2)c(OCC)cc1-n1cnnn1	26	-2%	7%	-26%	8	-2%
Cc1cccc(-n2c3nc(=O)n(C)c(=O)c-3cc3c(C)nn(-c4ccccc4)c32)c1C	nt	1%	8%	0%	3	4%
COc1ccc(C[C@H]2CN3C(=NC[C@H]3C)N2CCNC(=O)c2ccc(C)c(Br)c2)cc1	-57*	17%	?	4%	-47	0%
Cc1ccc(OCCCCN2CCCCC2)cc1	-13	-2%	-4%	1%	-6	2%
CCOc1ccc(-c2cc(C(=O)O)c3ccccc3n2)cc1	-8	-13%	?	13%	6	35µM*
COc1ccc(C(=O)C=CNNC(=O)c2ccc(Cl)cc2)cc1	-54*	-1%	?	?	-12	nt
Cc1cccc(/C=C/C(=O)c2ccc([N+](=O)[O-])o2)c1	-58*	-6%	2%	-20%	-6	1%
CCCCNC(=O)c1c(CSc2ccc(Cl)cc2)noc1C(=O)NCc1ccccc1	-16	7%	?	-1%	-15	-1%
CCOC(=O)c1c(C)[nH]c(C)c1C=O	-4	1%	16%[7.66 µM]	4%[7.66 µM]	-3	-33%
O=C(NCc1cccc(Cl)c1)c1cc2c(s1)-c1ccccc1SC2	nt	nt	-25%	-8%	-8	?
COc1ccc(NC(=O)c2sc3nc4c(cc3c2N)CCCCCC4)cc1Cl	nt	nt	?	5%	6	13µM*
C=CCn1c(-c2cccs2)nc2ccccc21	0	18%	?	8%	-18	2.8µM*
O=C(NC(Cc1ccccc1)C(=O)N1CCc2ccccc2C1)c1ccccc1 (stereo not drawn)	37	13%	8.9µM*	2%	4	nt
CC(C)CC1NC(=O)N(CC(=O)N2c3ccccc3NC(=O)C2(C)C)C1=O (stereo not drawn)	-9	7%	17%	-11%	0	-3%
NS(=O)(=O)c1ccc(NC(=O)COC(=O)C2(c3ccccc3F)CCCC2)cc1	-3	-2%	?	5%	-5	25µM*
Cc1cc(C)c(S(=O)(=O)c2ccccc2C)c(SCC(C)C)n1	-23	1%	?	3%	2	-3%
CC(C)CN1C(=O)CN(S(C)(=O)=O)CC1(C)C(=O)NC(C)C (stereo not drawn)	16	nt	25%	3%	-4	-1%
